Data on six compounds can be found in PubChem BioAssay (NCATS).

Each structure is given as a SMILES string. Results filed as inconclusive are left out. Values without a mark were called inactive. Calls of active or inactive are those of the source. Calls follow the shape of the dose curve; as a rule, active = well fitted inhibition curve with a large enough effect; inconclusive = small, poorly fitted or top-dose-only effect; inactive = no such curve, though single readings can be large or run the other way.
Potency is read from the fitted curve at half-maximal effect.

Tested on in one test: not listed separately
Kind of test: ZIKV-mCherry secondary qHTS for Zika virus inhibitors (AID 1347158). As to activity change, negative = inhibition: top concentration of the series differs between compounds. Particulars: Vero cells, ZIKV-mCherry infection imaging, 48-72 h; series mostly up to 49.2 µM; activity change, negative = inhibition: at the top concentration. The essentials:
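After overnight seeding at 37 °C, Vero cells receive compound and then ZIKV-mCherry (MOI 1). Following 48-72 h infection, cells are fixed, counterstained with Hoechst, and imaged; percent infected cells is derived from an mCherry intensity cut-off of 450 RFU.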
With `Cc1ccc(-n2[nH]c(C)c(N=Nc3cccc(-c4cccc(C(=O)O)c4)c3O)c2=O)cc1C`, the “activity change, negative = inhibition” value was 3400%.
The same measure, in the same setting: the same measure for `CCCCCCCCc1ccc(CCC(N)(CO)CO)cc1`: -54.4%.
`CC(C)c1cc(C(C)C)c(CC(=O)NS(=O)(=O)Oc2c(C(C)C)cccc2C(C)C)c(C(C)C)c1`: the Potency is 3.16 µM (active).
Take `COc1ccc(S(=O)(=O)Nc2cc(-c3c(O)ccc4ccccc34)c(O)c3ccccc23)cc1`: the “activity change, negative = inhibition” value is 1100%.

Tested on in another test: not listed separately
As to the kind of experiment: Confirmatory screen NINDS Rhodamine qHTS for Zika virus inhibitors (AID 1347161). Also: nearly all actives have a fitted effect of over 60% in size.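 As to activity change, negative = inhibition: purified Zika NS2B-NS3 protease with linked NS2B cofactor domain and Rhodamine110 peptide substrate; plate controls were no-inhibitor control for no effect and no-enzyme control for full effect.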 The settings on record: purified enzyme assay, Rhodamine110 substrate fluorescence, 15 min; series mostly up to 114 µM; activity change, negative = inhibition: at the top concentration. The essentials: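 qHTS dose-response: 25 nM linked protease, pH 8.0 Tris/Tween buffer, cpd titration, 15 min RT preinc, 1.5 microM Rhod110 peptide, 15 min reaction (~15% conversion), Ex480/Em540; 4-parameter Hill fit.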
For the compound `Cc1ccc(-n2[nH]c(C)c(N=Nc3cccc(-c4cccc(C(=O)O)c4)c3O)c2=O)cc1C`, the Potency was 2.21 µM (active).
In the case of `CNC(=O)c1cccc(-c2ccc3c(N4CCOC[C@H]4C)nc(N4CCOC[C@H]4C)nc3n2)c1`, the “activity change, negative = inhibition” value is -19.9%.
On to `C[C@@H](NCc1cc2ccccc2[nH]1)c1cccc2ccccc12`, for which the “activity change, negative = inhibition” value is 296%.
On to `CCCCCCCCc1ccc(CCC(N)(CO)CO)cc1`, for which the “activity change, negative = inhibition” value is 590%.
With `CC(C)c1cc(C(C)C)c(CC(=O)NS(=O)(=O)Oc2c(C(C)C)cccc2C(C)C)c(C(C)C)c1`, the Potency is 2.21 µM (active).
Still for that read-out and setting: the result for `COc1ccc(S(=O)(=O)Nc2cc(-c3c(O)ccc4ccccc34)c(O)c3ccccc23)cc1` reads 8.77 µM (active).

In another test the test system is Zika virus NS2B-NS3 protease (linked). Kind of test: 384 well plate NINDS AMC confirmatory qHTS for Zika virus inhibitors (AID 1347163). Also: nearly all actives have a fitted effect of over 50% in size. Particulars: Recombinant NS2B-NS3 protease, Ac-VKTGKR-AMC fluorescence; series mostly up to 1 mM; activity change, negative = inhibition: at the top concentration. The source says: Description: Assay Submitters (PI): Avindra Nath, Ph.D., National Institute of Neurological Disorders and Stroke (NINDS), Bethesda, MD Radhakrishnan Padmanabhan, Ph.D., Georgetown University (GU), Washington D.C. Zika Virus causes congenital defects, including microcephaly and is associated with Guillain-Barre syndrome, eningoencephalitis and myelitis in infected adult. […] Using a target-based approach, we hope to establish a screening paradigm to uncover novel, cell-active NS2B-NS3 protease (Zika Virus) specific inhibitors from NCATS' collection of small molecules using qHTS. […] Four assay panel was created to identify potential Zika Virus inhibitors. Namely, (1) GU unlinked NS2B-NS3 AMC tagged protease qHTS, (2) GU unlinked NS2B-NS3 Rhodamine tagged protease qHTS, (3) NINDS linked NS2B-NS3 AMC tagged protease qHTS, (4) NINDS linked NS2B-NS3 Rhodamine tagged protease qHTS. Active compounds are validated using a secondary assay in 384 well plate format. Early Translation Branch (ETB) National Center for Advancing Translational Sciences (NCATS), Rockville, MD National Institute of Health (NIH), Bethesda, Maryland
384-well NINDS AMC Assay The protease was diluted to 7.5 nM, 40.9 nM, or 82 nM in assay buffer and dispensed into a 96-well PCR plate (Applied Biosystems); 20 or 22 microL was transferred to a black 384-well assay plate (final protease concentration of 5 nM, 30 nM, or 60 nM, respectively). Compounds (3 microL, 1 microM - 10 mM, DMSO) were diluted and transferred to the assay plate (final concentrations ranged from 100 nM to 1 mM). Compounds were incubated with protease for ~15 minutes. The substrate, Ac-VKTGKR-AMC (Genscript), was dissolved in DMSO to a concentration of 6 mM and further diluted into assay buffer to a working concentration of 180 microM, then dispensed into a 384-well preparation plate (Eppendorf). A multichannel repeat pipettor was used to add 3 or 5 microL of substrate to the assay plate to give a final concentration of 30 microM. The plate was incubated in the dark at room temperature. After 25 minutes, the fluorescence intensity (excitation: 355 nm, emission: 460 nm) was measured and normalized to no-enzyme and no-inhibitor controls. Aprotinin39 (VWR) was used as an intraplate control.
With `Cc1ccc(-n2[nH]c(C)c(N=Nc3cccc(-c4cccc(C(=O)O)c4)c3O)c2=O)cc1C`, the Potency was 178 µM (active).
The same measure, in the same setting: the same measure for `CCCCCCCCc1ccc(CCC(N)(CO)CO)cc1`: 70.8 µM (active).
Take `CC(C)c1cc(C(C)C)c(CC(=O)NS(=O)(=O)Oc2c(C(C)C)cccc2C(C)C)c(C(C)C)c1`: the Potency was 3.16 µM (active).
Same read-out and setting: the result for `COc1ccc(S(=O)(=O)Nc2cc(-c3c(O)ccc4ccccc34)c(O)c3ccccc23)cc1` reads 31.6 µM (active).

For a further test, the system named is Zika virus NS2B-NS3 protease (linked construct). Kind of test: 384 well plate NINDS Rhodamine confirmatory qHTS for Zika virus inhibitors (AID 1347164). Also: nearly all actives have a fitted effect of over 65% in size.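 As to activity change, negative = inhibition: top concentration of the series differs between compounds; plate controls were no-inhibitor control for no effect and no-enzyme control for full effect.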 Particulars: rhodamine-110 peptide substrate fluorescence; series mostly up to 100 µM; activity change, negative = inhibition: at the top concentration. The essentials: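 Linked protease at a final 5 nM, 30 nM or 60 nM was preincubated ~15 min with compounds, then given 10 microM Ac-LKRR-Rhodamine 110. Fluorescence (ex 485/em 538 nm) after 25 min in the dark at room temperature.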
With `Cc1ccc(-n2[nH]c(C)c(N=Nc3cccc(-c4cccc(C(=O)O)c4)c3O)c2=O)cc1C`, the Potency is 7.94 µM (active).
Regarding `CCCCCCCCc1ccc(CCC(N)(CO)CO)cc1`, the “activity change, negative = inhibition” value is 9220% [at 1 mM].
Still for that read-out and setting: the result for `CC(C)c1cc(C(C)C)c(CC(=O)NS(=O)(=O)Oc2c(C(C)C)cccc2C(C)C)c(C(C)C)c1` reads -51.8%.
As to `COc1ccc(S(=O)(=O)Nc2cc(-c3c(O)ccc4ccccc34)c(O)c3ccccc23)cc1`, the Potency was 44.7 µM (active).
